ChEMBL document CHEMBL4513216, “Probing the Open Global Health Chemical Diversity Library for Multistage-Active Starting Points for Next-Generation Antimalarials” (ACS Infect Dis, 2020)
Among all 69,000 compounds or so, about 8,600 (12%) showed an effect of 50% or more. Many of the other results were omitted from the sample, so strong results are more common in it than they were.

tested on: Plasmodium berghei; test: Screen against P. berghei liver stage (PbLuc), transformed with Luciferase, at 10uM; format: functional, HepG2; conditions: tested at 10 uM

Question: Which INHIBITION does the source give for `CCCN(CCC)C(=O)c1sc(C)nc1C` here?
Answer: -3.14%

Question: Which INHIBITION does the source give for `CC(C)(O)CNC(=O)NCc1nccn1CCc1ccccc1` here?
Answer: -4.63%

Question: `COc1cc(N2CCC3(CC2)CC(N2CCOCC2)C3)ncn1` was tested. Which INHIBITION did it give?
Answer: 0.112%

Question: For `COCCN1CCN(Cc2coc(-c3ccccc3Cl)n2)CC1`, which INHIBITION is on record?
Answer: 63.8%

Question: With `CC(C)Nc1n[nH]c2nc(C3CCN(C(=O)c4ccccn4)C3)ccc12` (stereo not drawn) as the compound, how does the INHIBITION read?
Answer: -7.66%

Question: With `O=C(Cn1c(=O)n(Cc2ccco2)c2ncccc21)NC1CCCCC1` as the compound, how does the INHIBITION read?
Answer: 53.5%

Question: `CCn1ccnc1CN1CCCN(C(=O)c2cc(C)nn2CC)CC1` was tested. Which INHIBITION did it give?
Answer: 32.3665%

Question: For `CCCC(C)Sc1nnnn1C1CCOCC1` (stereo not drawn), which INHIBITION is on record?
Answer: 15%

Question: For `CCCOc1cccc(-c2nc3c([nH]2)CCNC3)c1`, which INHIBITION is on record?
Answer: 13.7%

Question: Which INHIBITION does the source give for `O=C(O)CC(NC(=O)c1ccccc1OC(F)F)c1cccs1` (stereo not drawn) here?
Answer: 68.8%

Question: Which INHIBITION does the source give for `c1nc2c(c(NC3CCc4ncnn4C3)n1)CCC2` (stereo not drawn) here?
Answer: 76.7%

Question: How did the INHIBITION turn out when `CC(C)NC(=O)CC1CC2(CCN(S(C)(=O)=O)CC2)c2ccccc21` (stereo not drawn) was run?
Answer: 18.5%

Question: `FC(F)(F)c1ccc2nc([C@H]3CCN(C4CCOCC4)C3)[nH]c2c1` was tested. Which INHIBITION did it give?
Answer: 53%

Question: For `CC1CCCCN1CCNC(=O)NCc1ccc(C#N)cc1F` (stereo not drawn), which INHIBITION is on record?
Answer: 50.7%

Question: With `CCc1cc(O)n2nc(C3CCN(C(=O)c4ccncc4)CC3)cc2n1` as the compound, how does the INHIBITION read?
Answer: 32.85%

Question: For `C=C(C)COc1ccccc1C(=O)NCCc1cc(O)nc(C)n1`, which INHIBITION is on record?
Answer: 41.3%

Question: `O=C(c1ccco1)N1CC[C@@H]2O[C@H](COCCN3CCCC3)CC[C@@H]21` was tested. Which INHIBITION did it give?
Answer: 24.1%

Question: With `Cc1cc(S(=O)(=O)Nc2onc(C)c2C)sc1C` as the compound, how does the INHIBITION read?
Answer: 87.5%

Question: For `OC1CCCN(Cc2cn(CC3CCN(C4CCSCC4)CC3)nn2)C1` (stereo not drawn), which INHIBITION is on record?
Answer: 18.3%

Question: Which INHIBITION does the source give for `Cn1cnnc1C1CCCN(C(=O)c2cc(Cl)c(Cl)n2C)C1` (stereo not drawn) here?
Answer: -10.1%

Question: For `O=C(NCCOc1ccc(Cl)cn1)Nc1cccnc1`, which INHIBITION is on record?
Answer: -24.7%

Question: For `CN1CC[C@]2(CN(CC3CCOCC3)C[C@H]2c2ccccc2)C1=O`, which INHIBITION is on record?
Answer: 43.4%

Question: With `NC(=O)C1CCCN(C(=O)c2cccc(OCc3cscn3)c2)C1` (stereo not drawn) as the compound, how does the INHIBITION read?
Answer: 24.05%

Question: For `COc1ccccc1CN(C)C(=O)NCc1c(C)cc(C)[nH]c1=O`, which INHIBITION is on record?
Answer: -13.3%

Question: How did the INHIBITION turn out when `CCc1nc(CN(C)C2CCN(Cc3nc(C4CC4)no3)C2)no1` (stereo not drawn) was run?
Answer: -31.6%

Question: With `CN(C)C(C(=O)NCC1(O)CCCCC1)c1c(F)cccc1F` (stereo not drawn) as the compound, how does the INHIBITION read?
Answer: -21.2%

Question: `COc1ccc(NC(C)C(=O)NCCc2cccs2)cc1F` (stereo not drawn) was tested. Which INHIBITION did it give?
Answer: 38.5%

Question: How did the INHIBITION turn out when `O=C([C@H]1CN(Cc2ccoc2)C[C@H]2OCC[C@@H]12)N1CCCCO1` was run?
Answer: 39.4%

Question: `CN(C(=O)C(c1c(F)cccc1Cl)N(C)C)c1nccs1` (stereo not drawn) was tested. Which INHIBITION did it give?
Answer: 66.5%

Question: `O=C(C1CCOCC1)N1CCc2ncnc(-c3ccccc3)c2CC1` was tested. Which INHIBITION did it give?
Answer: -28.8%

Question: `CCCN1C[C@@H]2CC[C@H]1CN(Cc1ccc(-n3cccn3)cc1)C2` was tested. Which INHIBITION did it give?
Answer: 49.5%

Question: Which INHIBITION does the source give for `CC(NC(=O)NCc1c(F)cccc1Cl)(C(=O)O)c1ccco1` (stereo not drawn) here?
Answer: 14.1%

Question: Which INHIBITION does the source give for `CN(CC(=O)N1CCN(c2ccccn2)CC1)c1ccc(Cl)cn1` here?
Answer: -36.6%

Question: How did the INHIBITION turn out when `COc1cccc([C@@]2(O)CC[C@@H]3CN(C(=O)c4cn(C)nc4C)C[C@@H]32)c1` was run?
Answer: -1.95%

Question: `Fc1cnc(N2CCCn3c(nnc3Cn3cccc3)C2)nc1` was tested. Which INHIBITION did it give?
Answer: -23.4%

Question: For `Cc1[nH]c2ccc(C#N)cc2c1CCNc1ncnc2c1CCNCC2`, which INHIBITION is on record?
Answer: 44.3%

Question: With `Cc1ccc(S(=O)(=O)Nc2ccc(=O)n(C)c2)c(Br)c1` as the compound, how does the INHIBITION read?
Answer: 77%

Question: With `COCCN1CCCC2(CCN(c3nccnc3N(C)C)C2)C1=O` (stereo not drawn) as the compound, how does the INHIBITION read?
Answer: -52.2%

Question: `CC(=O)NCC(=O)N1CCC2(COCc3c(C)nc(N(C)C)nc32)C1` (stereo not drawn) was tested. Which INHIBITION did it give?
Answer: -13.2%

Question: `Cc1nn(-c2ccccc2)nc1C(=O)NCC(c1ccco1)N(C)C` (stereo not drawn) was tested. Which INHIBITION did it give?
Answer: 8.48%

Question: For `COCCC(=O)N[C@H]1CC[C@H](Nc2nccc(-c3ccncc3)n2)C1`, which INHIBITION is on record?
Answer: 61.5%

Question: For `COc1ccccc1C1(CNC(=O)NCc2noc(C)n2)CC1`, which INHIBITION is on record?
Answer: 4.66%

Question: With `O=S(=O)(C/C=C/c1ccccc1)Cc1nc(C2CC2)no1` as the compound, how does the INHIBITION read?
Answer: 45%

Question: With `CCCc1ccc(S(=O)(=O)NCCNC(=O)c2ccoc2)cc1` as the compound, how does the INHIBITION read?
Answer: 5.05%

Question: How did the INHIBITION turn out when `Cc1ccc(C(O)CN(C)Cc2cnn(C)c2)cc1C` (stereo not drawn) was run?
Answer: 28.7%

Question: Which INHIBITION does the source give for `CNC(=O)CNC(=O)NCc1cc2c(s1)CCC(C)(C)C2` here?
Answer: 26.1%

Question: Which INHIBITION does the source give for `Cc1nc(C)n(CC2CCCN(CC(=O)NC3CCOCC3)C2)n1` (stereo not drawn) here?
Answer: -17%

Question: `Fc1cccc(-c2nccnc2C2CCCNC2)c1` (stereo not drawn) was tested. Which INHIBITION did it give?
Answer: 8.72%

Question: For `CNc1cc2c(nn1)CCN(C(=O)c1cccc3c1OCCO3)C2`, which INHIBITION is on record?
Answer: 51.1%

Question: For `COCCN1C[C@H]2[C@@H](C1)N(C(=O)c1cccc(OC)c1)CC[C@H]2OC`, which INHIBITION is on record?
Answer: 9.63%

Question: With `Cc1ccc2nc(-c3nc4c([nH]3)CC(C)(C)CNC4=O)cn2c1` as the compound, how does the INHIBITION read?
Answer: 16.9%

Question: With `COc1cccc2cc(CNCc3ccc(N4CCCC4)nc3)oc12` as the compound, how does the INHIBITION read?
Answer: 21.6%

Question: For `CCOc1nnc(CN2CCC(c3cc4ccccc4[nH]3)CC2)s1`, which INHIBITION is on record?
Answer: -14.2%
